# TGFb inhibitor = inhibitors of TGF-b signaling | actives 1.2% (n = 410,000) | Potency, µM (doses to about 46.1 µM), for the others: at the highest dose activity, negative = inhibition, most hits filed as inhibitors | HepG2 CAGA-GFP TGF-b/SMAD3 reporter, GFP fluorescence, 18 h; TGF-beta stimulated, 500 pg/mL final; further: on the % scale 0 is the no-effect control and ±100 the full control effect; nearly all actives have a fitted effect of over 65% in size
#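 GFP signal (ex488/em500-530) from TGF-beta-stimulated HEPG2 CAGA-GFP cells, 500 pg/mL final, 18 h at 37 degrees C in DMEM plus 1% FBS, normalized to unstimulated and DMSO-stimulated controls.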
# DT40 TDP1 no CPT = qHTS for Inhibitors of human tyrosyl-DNA phosphodiesterase 1 (TDP1): qHTS in cells in absence of CPT; actives 15% (n = 420,000); Potency, µM (titrated, usually from 46.2 µM), inactives show top-dose activity change, negative = growth inhibition, actives largely listed as inhibitors; DT40 Tdp1-/- hTDP1 cells, no CPT, ATP luminescence, 48 h; further: on the % scale 0 is the no-effect control and ±100 the full control effect; nearly all actives have a fitted effect of over 55% in size
#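 Seeded 400 DT40-hTDP1 cells/well (vehicle DMSO, no 20 nM CPT); pinned compounds; ≥48 hr at 37 °C; CellTiter-Glo luminescence as viability measure.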
# ATXN2 expr inh = inhibitors of ATXN2 expression; HEK-293 ATXN2-luciferase reporter, luminescence, 24 h; Potency, µM (series often up to 57 µM), for inactives: at the top dose activity change, negative = inhibition, usual class: inhibitors; actives 0.72% (n = 360,000); AID 1745845; further: on the % scale 0 is the no-effect control and ±100 the full control effect; nearly all actives have a fitted effect of over 55% in size
#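 qHTS (up to 57 uM final) was run with 24 h compound exposure of reporter cells at 37 °C. Each well was multiplexed: SteadyGlo luminescence measured ATXN2-luciferase expression after a fluorogenic Gly-Phe-AFC viability readout (25 uM final).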
# HepG2 tox = kills HepG2 cells in TGF-b inhibitor counter-screen; HepG2 CAGA-GFP viability, ATP luminescence, 18 h; Potency, µM (series often up to 46.1 µM), without a hit: at the top dose activity change, negative = cytotoxicity, most hits filed as cytotoxic; actives 0.76% (n = 410,000); AID 588856
#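 HepG2 CAGA-GFP cells (1000/well, DMEM with 1% FBS) received compound, then TGF-beta at 500 pg/mL final, and were incubated 18 hours at 37 degrees C. Viability was read by CellTiter-Glo luminescence. Media-only wells were set as complete cell-killing and DMSO as no toxicity.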
# TDP1 cell CPT = growth inhibition of DT40 Tdp1-/-;hTDP1 cells with camptothecin (screen for TDP1 inhibitors) | chicken DT40 Tdp1-/-;hTDP1 cells + 20 nM CPT, ATP luminescence, 48 h | Potency, µM (top dose mostly 46.2 µM), for the others: top-dose activity change, negative = growth inhibition, most hits filed as inhibitors | actives 12% (n = 420,000); further: on the % scale 0 is the no-effect control and ±100 the full control effect; nearly all actives have a fitted effect of over 55% in size
#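 Cell growth measured by CellTiter-Glo luminescence after a minimum 48 h, 37 C compound exposure with 20 nM CPT in Tdp1-knockout DT40 cells stably expressing hTDP1, seeded 400/well; qHTS titration format.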
# ATXN viability = cell viability loss in ATXN counter-screen. S2 cells (HEK-293 line with an ATXN2-luciferase reporter) viability, CellTiter-Fluor protease fluorescence, 24 h. Potency, µM (doses to about 56.7 µM), actives largely listed as cytotoxic. actives 0.49% (n = 400,000). AID 651635; further: nearly all actives have a fitted effect of over 40% in size
# An asterisk follows results filed as active; i = inactive; ? = inconclusive; nt = no result shown. Shown are actives, neighbours in structure and some others; about 17% of the full set was active somewhere. The call rests on the fitted dose curve; in most records, active means well fitted curve in the direction sought with a large enough effect; inconclusive means small, poorly fitted or top-dose-only effect, or another doubt; inactive means no such curve, though single readings can be large; an effect the other way counts as inactive or inconclusive. Potency means the concentration at half of the fitted maximal effect.
SMILES,TGFb inhibitor,DT40 TDP1 no CPT,ATXN2 expr inh,HepG2 tox,TDP1 cell CPT,ATXN viability
CNCCCCOc1ccccc1-c1ccccc1,?,?,-24%,-40%,26µM*,i
COc1ccccc1CN1CC(C(=O)N(C)Cc2[nH]c3ccccc3c2C)CCC1=O (centres undefined),?,?,13%,-7%,?,i
CC(C)CC(=O)C1CCCN(C(=O)c2ccc3oc(Cc4ccccc4)nc3c2)C1 (centres undefined),0%,23µM*,-11%,-23%,23µM*,i
Cc1onc(-c2ccccc2)c1C(=O)OCC(=O)Nc1cc(S(=O)(=O)N2CCOCC2)ccc1Cl,-25%,23µM*,-6%,-18%,23µM*,i
C[C@@H]1CN([C@@H](C)CO)C(=O)CCCn2nncc2CO[C@H]1CN(C)Cc1ccc2cccnc2c1,-1%,-28%,0%,1%,0%,i
CCCc1cc(C(=O)O)c2ccccc2n1,17%,1%,6%,-1%,-1%,i
CCn1c(SCC(=O)OCc2ccccc2)nnc1-c1ccco1,-14%,0%,2%,-31%,-1%,i
O=C(O)c1ccc(N/N=C/c2ccc(-c3ccccc3Cl)o2)cc1,-2%,-7%,80%,19%,2%,i
O=C(/C=C/Sc1ccccc1)c1ccccc1,10µM*,5.2µM*,?,16µM*,5.8µM*,nt
Cc1cccc(NC(=S)NCC23C=CC(O2)C2C(=O)N(c4ccc(Cl)cc4)C(=O)C23)c1 (centres undefined),0%,21µM*,-21%,-15%,?,i
COC(=O)[C@]12CCCCC=C1N(CCC1=CCCCC1)C(=O)[C@H](CC(=O)N1CCCCC1)C2,nt,23µM*,?,nt,18µM*,?
CCc1nc2c(OCc3ccc(Cl)cc3Cl)cccn2c1N(C)C(=O)C1CC1,?,?,?,-30%,?,18µM*
Cc1cnc(C(=O)OCC(=O)c2ccc[nH]2)cn1,-4%,-1%,3%,-18%,-8%,i
COc1ccccc1NC(=O)COC(=O)CC(C)(C)CC1=NS(=O)(=O)c2ccccc2N1,?,?,-14%,-13%,23µM*,i
C=CCNc1nc(NCCOc2ccccc2Cl)c2sc(-c3ccccc3)cc2n1,?,15µM*,?,-53%,15µM*,?
CC[C@H](C)[C@@H](CN[C@H](C)CNC)NCCC(c1ccccc1)c1ccccc1,?,3.7µM*,?,22µM*,5.2µM*,32µM*
O=C(O)c1ccc(S(=O)(=O)c2ccc([N+](=O)[O-])cc2[N+](=O)[O-])cc1,-12%,?,?,-7%,21µM*,?
CN(C)c1ccc(C=c2c3ccccc3n3c2c2ccccc2[n+]3C)cc1,2.5µM*,1.5µM*,6.3µM*,-43%,1.2µM*,?
Cc1ccc(N/N=C(\C#N)C(N)=S)cc1C,?,18µM*,nt,-5%,10µM*,?
Cc1cc(C)n(C(C)CC(=O)Nc2cccc(C(F)(F)F)c2)n1 (centres undefined),-23%,?,-2%,-21%,-26%,i
Cc1ccc(C(=O)OC(C)CN2C(C)CCCC2C)cc1 (centres undefined),4%,6%,5%,-31%,9%,i
CCOc1cc(NC(=O)c2ccco2)c(OCC)cc1NC(=O)c1cc(OC)c(OC)c(OC)c1,11%,?,-32%,-15%,?,i
CCOc1ccc(NC(=O)C(=O)NCC(c2cccnc2)N2CCc3ccccc32)cc1 (centres undefined),?,3.7µM*,nt,-25%,4.1µM*,nt
CCN1C(Nc2ccccc2)=NC[C@@H]1C,7%,8%,1%,-6%,10%,i
CCOc1cc(CNCc2cccnc2)cc(Br)c1OCC(N)=O,-19%,-4%,-16%,8%,-7%,i
SMILES,TGFb inhibitor,DT40 TDP1 no CPT,ATXN2 expr inh,HepG2 tox,TDP1 cell CPT,ATXN viability
Oc1ccc2ccccc2c1CN1CCCC1,17%,-14%,25%,-8%,1%,i
Cc1cccc(NC(=O)CN2C(=O)C(c3ccc(F)cc3)=NC23CCCCCC3)c1C,nt,?,nt,-20%,?,nt
CC(=O)c1ccc(N2CCN(C(=O)C3CCN(S(=O)(=O)c4cccs4)CC3)CC2)cc1,0%,13µM*,-12%,10%,?,i
COc1ccc(Nc2nc(NC(C)(C)C)nc(N3CCOCC3)n2)c(OC)c1,3%,?,7%,-18%,21µM*,i
CCCCNC(=O)C[C@@H]1C[C@@]2(C(=O)OCC)CCCC=C2N(Cc2ccc3c(c2)OCO3)C1=O,nt,21µM*,0%,nt,?,?
CC(C)C1C(=O)N(Cc2cn(Cc3ccco3)nn2)CCS(=O)(=O)N1Cc1ccc(-c2ccc(F)cc2)cc1 (centres undefined),?,21µM*,?,-23%,?,?
O=C(/C=C/c1ccc(F)cc1)N1CCCN(C(=O)/C=C/c2ccc(F)cc2)CC1,?,?,9%,-28%,16µM*,i
CCOC(=O)C1(CCOc2ccccc2)CCN(Cc2cc(OC)c(O)c(OC)c2)CC1,-21%,?,-13%,-13%,29µM*,i
Cc1sc2ncnc(N3CCN(CCOc4ccc(Cl)cc4)CC3)c2c1C,-12%,2.5µM*,?,-34%,2.5µM*,i
OCC#Cc1ncc(C(F)(F)F)cc1Cl,-9%,7.3µM*,9%,2%,5.2µM*,i
COc1ccc(C2=CSC3=C(C(=O)c4cccc(S(=O)(=O)N(C)C)c4)CCN23)cc1,23%,16µM*,-17%,-4%,23µM*,?
O=C(COc1ccc([N+](=O)[O-])cc1)N1CCC(c2nc3ccccc3s2)CC1,?,9.2µM*,-38%,-33%,7.3µM*,?
O=c1[nH]c(Nc2ccc3c(c2)OCCO3)nnc1Cc1ccc(Cl)cc1,-2%,?,-15%,-10%,?,i
FC(F)(F)c1cccc(Nc2c3c(nc4ccc(Cl)cc24)CCC3)c1,18µM*,6.5µM*,nt,-75%,7.3µM*,nt

# Source: PubChem (National Center for Advancing Translational Sciences (NCATS))
